Common to all, as to assay: DAPPL (digital affinity profiling via proximity ligation, sequencing); 10 mM Tris-HCl pH 7.5, 50 mM NaCl, 1 mM DTT, 4% glycerol, room temperature, 30 min; GST-TFs on glutathione beads, 16-mer random dsDNA library, 0.1% formaldehyde crosslink after washing; high values mean tight binding
Holding throughout (conditions): protein: recombinant; tags: N-terminal GST; dsDNA, one strand shown

Assay [1] deals with ELF4 (Homo sapiens, UniProt Q99607 1-663). The gist of the method: (§1)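 Each value of binding signal is a hexamer's read frequency for a factor divided by the same hexamer's frequency in the tag-only sample. Barcoded, bead-captured GST fusions of human transcription factors made in yeast were pooled with that sample and incubated with 200 nmole of a random double-stranded 16-mer DNA library in Tris/NaCl/DTT/glycerol buffer at room temperature for 30 min. Washing, 0.1% formaldehyde crosslinking, proximity ligation, PCR and Illumina NextSeq500 sequencing followed.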
Chain of ELF4 (Q99607 whole entry, the tested form may be a part): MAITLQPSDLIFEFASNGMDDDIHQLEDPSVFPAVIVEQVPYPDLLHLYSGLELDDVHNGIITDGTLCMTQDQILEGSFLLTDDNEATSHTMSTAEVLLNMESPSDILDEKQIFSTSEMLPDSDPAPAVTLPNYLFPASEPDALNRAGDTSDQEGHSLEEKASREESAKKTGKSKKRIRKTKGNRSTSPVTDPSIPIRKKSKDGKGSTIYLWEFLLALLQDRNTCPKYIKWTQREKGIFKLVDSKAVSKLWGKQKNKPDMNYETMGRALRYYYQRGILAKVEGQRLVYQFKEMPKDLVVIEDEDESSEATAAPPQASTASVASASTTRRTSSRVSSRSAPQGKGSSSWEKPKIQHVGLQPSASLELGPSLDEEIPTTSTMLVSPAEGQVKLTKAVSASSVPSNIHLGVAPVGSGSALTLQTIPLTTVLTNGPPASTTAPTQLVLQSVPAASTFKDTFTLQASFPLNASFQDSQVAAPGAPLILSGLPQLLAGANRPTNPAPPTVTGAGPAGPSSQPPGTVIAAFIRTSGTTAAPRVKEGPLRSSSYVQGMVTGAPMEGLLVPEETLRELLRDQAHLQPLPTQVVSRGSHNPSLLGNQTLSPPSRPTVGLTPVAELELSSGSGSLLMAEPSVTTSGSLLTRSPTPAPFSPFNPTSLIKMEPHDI

The target of assay [2] is T1, ELK4 (Homo sapiens, UniProt P28324-2 1-405).
T1 sequence: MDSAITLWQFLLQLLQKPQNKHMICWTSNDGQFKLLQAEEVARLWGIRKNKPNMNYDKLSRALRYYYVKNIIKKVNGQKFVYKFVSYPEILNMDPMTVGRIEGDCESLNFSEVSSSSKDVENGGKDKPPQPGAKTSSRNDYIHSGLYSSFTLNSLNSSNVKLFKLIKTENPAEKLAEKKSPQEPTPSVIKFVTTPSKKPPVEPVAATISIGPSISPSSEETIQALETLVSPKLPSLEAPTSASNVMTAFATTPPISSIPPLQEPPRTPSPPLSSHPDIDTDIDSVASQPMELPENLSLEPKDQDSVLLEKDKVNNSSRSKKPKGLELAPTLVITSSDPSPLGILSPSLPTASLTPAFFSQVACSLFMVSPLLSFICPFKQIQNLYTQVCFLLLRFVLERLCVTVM
An outline of the steps:
as §1

For assay [3], the target named is T2, ETV2 (Homo sapiens, UniProt O00321 1-342).
T2 sequence: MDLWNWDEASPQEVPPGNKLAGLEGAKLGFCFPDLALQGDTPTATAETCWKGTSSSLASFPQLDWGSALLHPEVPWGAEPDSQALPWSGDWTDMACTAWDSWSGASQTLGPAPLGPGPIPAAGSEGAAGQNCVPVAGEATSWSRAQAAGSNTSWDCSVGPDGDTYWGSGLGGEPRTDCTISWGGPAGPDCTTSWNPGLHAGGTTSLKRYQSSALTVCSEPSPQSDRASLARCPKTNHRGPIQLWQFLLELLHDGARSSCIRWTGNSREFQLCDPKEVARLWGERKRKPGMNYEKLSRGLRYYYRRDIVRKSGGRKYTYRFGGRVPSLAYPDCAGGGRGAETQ
The gist of the method: as §1

Assay [4] concerns the target T3, ELF3 (Homo sapiens, UniProt P78545 1-371).
T3 sequence: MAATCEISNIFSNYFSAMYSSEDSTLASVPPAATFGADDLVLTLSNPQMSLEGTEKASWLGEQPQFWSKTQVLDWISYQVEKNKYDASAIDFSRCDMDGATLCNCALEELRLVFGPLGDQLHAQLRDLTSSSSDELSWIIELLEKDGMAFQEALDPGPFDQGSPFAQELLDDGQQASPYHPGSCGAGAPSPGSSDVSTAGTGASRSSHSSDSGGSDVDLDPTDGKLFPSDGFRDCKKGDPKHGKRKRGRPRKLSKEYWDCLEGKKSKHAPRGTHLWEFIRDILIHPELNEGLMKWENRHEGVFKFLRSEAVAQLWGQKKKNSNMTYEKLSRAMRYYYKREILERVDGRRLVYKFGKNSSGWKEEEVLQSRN
An outline of the steps: as §1

Assay [5] deals with T4, ERF (Homo sapiens, UniProt P50548 1-548).
T4 sequence: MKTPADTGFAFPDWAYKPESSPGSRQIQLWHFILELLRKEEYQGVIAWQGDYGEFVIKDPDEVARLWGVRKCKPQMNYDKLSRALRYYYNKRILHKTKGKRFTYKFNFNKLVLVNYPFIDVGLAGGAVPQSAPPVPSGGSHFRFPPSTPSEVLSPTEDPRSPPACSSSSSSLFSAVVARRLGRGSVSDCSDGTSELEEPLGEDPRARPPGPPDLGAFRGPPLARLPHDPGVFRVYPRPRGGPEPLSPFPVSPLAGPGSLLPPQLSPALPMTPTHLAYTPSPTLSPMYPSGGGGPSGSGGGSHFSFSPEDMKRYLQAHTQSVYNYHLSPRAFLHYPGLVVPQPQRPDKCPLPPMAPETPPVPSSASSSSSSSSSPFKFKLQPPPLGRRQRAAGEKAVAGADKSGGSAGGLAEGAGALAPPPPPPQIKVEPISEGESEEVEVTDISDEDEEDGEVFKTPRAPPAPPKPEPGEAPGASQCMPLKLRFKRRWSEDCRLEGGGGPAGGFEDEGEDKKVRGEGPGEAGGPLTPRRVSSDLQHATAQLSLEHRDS
The gist of the method:
as §1

In assay [6] the target is T5, ETV3L (Homo sapiens, UniProt Q6ZN32 1-361).
T5 sequence: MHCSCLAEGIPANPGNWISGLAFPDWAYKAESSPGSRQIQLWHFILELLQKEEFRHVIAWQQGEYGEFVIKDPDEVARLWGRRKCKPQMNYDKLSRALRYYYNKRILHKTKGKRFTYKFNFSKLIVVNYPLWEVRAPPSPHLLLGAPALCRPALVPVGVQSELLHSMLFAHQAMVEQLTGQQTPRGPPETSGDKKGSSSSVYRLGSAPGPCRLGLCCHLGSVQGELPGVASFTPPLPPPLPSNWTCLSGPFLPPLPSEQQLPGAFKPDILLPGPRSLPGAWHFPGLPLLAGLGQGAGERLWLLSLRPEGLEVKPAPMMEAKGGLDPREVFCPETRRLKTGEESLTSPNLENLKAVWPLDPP
An outline of the steps: as §1

In assay [7] the target is T6, ETS2 (Homo sapiens, UniProt P15036 1-469).
T6 sequence: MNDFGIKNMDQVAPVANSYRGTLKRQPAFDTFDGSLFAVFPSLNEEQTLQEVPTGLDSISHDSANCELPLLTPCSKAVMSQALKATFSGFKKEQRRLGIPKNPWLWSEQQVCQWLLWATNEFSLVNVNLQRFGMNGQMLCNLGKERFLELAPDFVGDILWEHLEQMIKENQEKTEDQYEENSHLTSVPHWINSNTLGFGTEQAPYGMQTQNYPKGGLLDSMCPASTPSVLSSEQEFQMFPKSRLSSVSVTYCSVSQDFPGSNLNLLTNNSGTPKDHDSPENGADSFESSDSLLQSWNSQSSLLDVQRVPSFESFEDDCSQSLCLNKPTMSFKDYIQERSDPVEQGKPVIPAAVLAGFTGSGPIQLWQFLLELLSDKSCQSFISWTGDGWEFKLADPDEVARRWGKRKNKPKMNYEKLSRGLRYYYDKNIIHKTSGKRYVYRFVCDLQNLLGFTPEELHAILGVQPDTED
An outline of the steps:
as §1

For assay [8], the target named is T7, ETV7 (Homo sapiens, UniProt Q9Y603 1-341).
T7 sequence: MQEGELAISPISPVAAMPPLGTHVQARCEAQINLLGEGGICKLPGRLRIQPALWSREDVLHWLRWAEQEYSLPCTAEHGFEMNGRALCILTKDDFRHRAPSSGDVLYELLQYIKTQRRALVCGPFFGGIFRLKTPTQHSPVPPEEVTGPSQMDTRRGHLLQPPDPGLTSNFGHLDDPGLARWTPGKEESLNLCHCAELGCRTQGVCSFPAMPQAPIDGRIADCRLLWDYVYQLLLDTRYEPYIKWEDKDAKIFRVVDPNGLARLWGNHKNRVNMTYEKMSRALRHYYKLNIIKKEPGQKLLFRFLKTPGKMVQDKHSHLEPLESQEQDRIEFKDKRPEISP
An outline of the steps: as §1

In assay [9] the target is ETV6 (Homo sapiens, UniProt P41212 1-452). An outline of the steps: as §1
Chain of ETV6 (P41212 whole entry): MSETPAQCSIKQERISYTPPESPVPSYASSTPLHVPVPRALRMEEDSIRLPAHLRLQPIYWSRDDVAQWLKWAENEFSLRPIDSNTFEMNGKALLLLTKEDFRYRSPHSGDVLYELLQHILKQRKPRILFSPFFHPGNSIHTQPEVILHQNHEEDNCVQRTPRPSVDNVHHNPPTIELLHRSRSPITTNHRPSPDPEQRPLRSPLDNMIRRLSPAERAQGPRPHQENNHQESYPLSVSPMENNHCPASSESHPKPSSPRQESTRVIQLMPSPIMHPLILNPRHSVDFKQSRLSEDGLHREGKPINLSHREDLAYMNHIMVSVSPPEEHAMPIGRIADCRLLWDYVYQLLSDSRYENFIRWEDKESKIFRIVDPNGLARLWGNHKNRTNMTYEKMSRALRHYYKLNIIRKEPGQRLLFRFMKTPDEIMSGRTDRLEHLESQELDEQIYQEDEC

Turning to TTGACG, the binding signal in assay [1] is 1.15 fold enrichment (6-mer frequency, TF over GST control); in [2] it was 1.21 fold enrichment (6-mer frequency, TF over GST control); in [3], 1.23 fold enrichment (6-mer frequency, TF over GST control); in assay [4], 1.21 fold enrichment (6-mer frequency, TF over GST control); in assay [5] it was 1.27 fold enrichment (6-mer frequency, TF over GST control); in assay [6] it was 1.12 fold enrichment (6-mer frequency, TF over GST control). Moreover, the binding signal is 1.08 fold enrichment (6-mer frequency, TF over GST control) in [7]; 1.19 fold enrichment (6-mer frequency, TF over GST control) in assay [8]; 1.15 fold enrichment (6-mer frequency, TF over GST control) in assay [9].

(Values after PMC7862700, “An all-to-all approach to the identification of sequence-specific readers for epigenetic DNA modifications on cytosine”.)
